The record followed here is PubChem BioAssay AID652104 (National Center for Advancing Translational Sciences (NCATS), 2013).

Hit rate of the full screen: of about 410,000 compounds, about 7,200 (1.8%) were called active. A call without a number means that no potency is given here. Inconclusive results (about 7%) are left out. The full list was thinned out, with actives kept by preference. A number with no mark means an inactive call. The call rests on the fitted dose curve; in most records, active means well fitted activation curve with a large enough effect; inconclusive means small, poorly fitted or top-dose-only effect, or another doubt; inactive means no such curve, though single readings can be large or run the other way.
Potency means the concentration at half of the fitted maximal effect.

A short description of the test: qHTS of TDP-43 Inhibitors. Further: nearly all actives have a fitted effect of over 50% in size. The note with it: TDP-43 expressing yeast growth rescue, BacTiter-Glo, 24 h; series mostly up to 46.1 µM. Put shortly:
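Readout is BacTiter-Glo luminescence of cell growth, so inhibitors register as activators. TDP-43-expressing yeast at OD600=0.02 in galactose medium, after raffinose pregrowth to mid-log, were incubated with compound for 24 hr at 30 deg C.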
In the case of `Cc1ccc(C(=O)OCC(=O)NC2CCCCCCC2)cc1C`, the Potency result is “inactive”.

Turning to `COc1cc(Br)c(-c2sc(Nc3ccccc3)n[n+]2-c2ccccc2)cc1OC`, the Potency entry is “inactive”.

Turning to `COc1ccc(NC(=O)c2cc([N+](=O)[O-])ccc2NC(=O)CNC2CCCCC2C)c(OC)c1` (stereo not drawn), the Potency result was “inactive”.

In the case of `CC1CCc2c(nc3ncnn3c2Nc2ccc(OC(F)(F)F)cc2)C1` (stereo not drawn), the Potency entry is “inactive”.

In the case of `CSc1nc(=O)c2c(n1C)NC(=O)CC2c1ccccc1OC(C)C` (stereo not drawn), the growth rescue (activation) is 5.81% [at 9.22 µM].

As for `Cc1nnc(SCC(=O)NCc2ccccc2Cl)c2nn(-c3ccccc3)c(C)c12`, the Potency entry is “inactive”.

Regarding `Nc1cccc(-c2cc(-c3ccccc3)nc(-c3cccc(N)c3)n2)c1`, the Potency was 14.1 µM (active).

As to `Cc1ccc(S(=O)(=O)c2nc(-c3ccco3)oc2SCC(=O)Nc2ccc(F)cc2)cc1`, the Potency entry was “inactive”.

Take `O=C(CCNC(=O)c1ccc(Cl)cc1)NC1CCCc2ccccc21` (stereo not drawn): the Potency result is “inactive”.

As for `COCCNC(=O)CSc1c(C)cnc2c1c(=O)n(C)c(=O)n2C`, the Potency result is “inactive”.

Turning to `O=C(Cn1c(=O)n(-c2ccc(F)cc2)c(=O)c2sccc21)Nc1cccc(C(F)(F)F)c1`, the Potency entry is “inactive”.

In the case of `CSc1cccc(NC(=O)CSc2ccccc2)c1`, the Potency is 14.1 µM (active).

With `CCn1c2c(c(=O)n3ncc(C(=O)N4CCN(c5ccccc5)CC4)c13)CN(Cc1ccc(OC)cc1)CC2`, the Potency result was “inactive”.

In the case of `C[C@@H]1NS(=O)(=O)c2cc(Cl)ccc2O[C@@H]1c1ccccc1`, the Potency was 17.8 µM (active).

With `Cc1ccc(NC(=O)C2CCN(S(=O)(=O)c3cc(-c4noc(C)n4)ccc3C)CC2)c(C)c1`, the Potency result was “inactive”.

Take `Cn1nc(-c2ccccc2)c(-c2ccccc2)c(C(=O)Nc2ccc(S(N)(=O)=O)cc2)c1=O`: the Potency entry was “inactive”.

In the case of `O=C(Cn1ncc2c3ccccc3n(Cc3ccccc3)c2c1=O)NC1CCCCCC1`, the Potency result is “inactive”.

For `COc1ccc(-c2noc(-c3ccc(N4CCN(c5ccccc5)CC4)c([N+](=O)[O-])c3)n2)cc1OC`, the Potency entry was “inactive”.

`CCCCn1c(CNC(=O)C23CC4CC(CC(C4)C2)C3)nnc1SCC(=O)Nc1ccc(C)cc1`: the Potency entry is “inactive”.

Regarding `COCCCNC(=O)c1ccc2c(c1)ncn2-c1ccccc1OC`, the Potency entry is “inactive”.

Consider `COc1ccc(-c2nc3cc(C)ccn3c2NC2CCCCC2)cc1SC1CCCCC1`, for which the Potency result is “inactive”.

In the case of `CCOc1ccc(-n2c(C)nc3c(cnn3-c3ccc(C)cc3)c2=O)cc1`, the Potency result is “inactive”.

With `Oc1ccc(-c2cccc(-c3ccc(O)cc3)c2)cc1`, the Potency is 6.31 µM (active).

On to `CC(C)c1ccc(OCC(=O)N(Cc2ccc(N(C)C)cc2)C2CCS(=O)(=O)C2)cc1` (stereo not drawn), for which the Potency result was “inactive”.

Turning to `CCOc1ccc(N2CC(c3nc4ccccc4n3CCOc3ccc(OC)cc3)CC2=O)cc1` (stereo not drawn), the Potency entry is “inactive”.

For `CCCn1c(=N)n(CC(O)COc2ccccc2OC)c2ccccc21` (stereo not drawn), the Potency entry is “inactive”.

As for `CC(C)NC(=O)c1ccc(Sc2ccccc2)c([N+](=O)[O-])c1`, the Potency result was “inactive”.

As for `CC1CC(C)(C)NC(=S)N1CCC(=O)N1CCN(Cc2ccccc2)CC1` (stereo not drawn), the Potency entry is “inactive”.

Consider `CC1CCCN(Cc2c(O)ccc3c(=O)c(Oc4ccc(C(C)(C)C)cc4)c(C(F)(F)F)oc23)C1` (stereo not drawn), for which the Potency result is “inactive”.

On to `COc1ccc(-c2nc(Cn3c(=O)cc(C)c4c(C)nn(-c5ccccc5)c43)c(C)o2)cc1OC`, for which the Potency entry was “inactive”.

Take `CCOC(=O)c1cc(-c2ccccc2)n(-c2cccc(C(=O)Nc3cc(OC)cc(OC)c3)c2)c1C`: the Potency entry is “inactive”.

`COc1ccc(C2CC(c3cccs3)=Nc3ccccc3S2)cc1OC` (stereo not drawn): the Potency result was “inactive”.

As for `CCOC(=O)C1=C(NC(=S)NC(=O)c2ccccc2)c2ccccc2CC1(C)C`, the Potency entry was “inactive”.

In the case of `CC(N=Cc1nc(-c2ccccc2)oc1O)c1ccccc1` (stereo not drawn), the Potency is 12.6 µM (active).

`Cc1ccccc1NC(=O)c1c(NC(=O)c2ccccc2F)sc2c1CCC(C)C2` (stereo not drawn): the Potency entry was “inactive”.

Take `COc1cccc(C(O)c2nc3ccccc3n2C)c1` (stereo not drawn): the Potency entry was “inactive”.

Take `COc1ccccc1N1CCN(c2ccc(=O)n(CC(=O)NCc3ccc(OC(C)C)cc3)n2)CC1`: the Potency entry was “inactive”.

On to `Cc1cc(NC(=O)c2cc(-c3cccs3)on2)nn1Cc1ccc(Cl)cc1`, for which the Potency result was “inactive”.

Regarding `CCOc1ccc(C(=O)c2cn(Cc3ccccc3OC)c3ccc(F)cc3c2=O)cc1`, the Potency entry is “inactive”.

As for `Cc1cccc(NC(=O)c2cc3c(C)nn(-c4ccccc4)c3s2)c1`, the Potency was 35.5 µM (active).

For the compound `O=C(CSc1nc2c(c(=O)[nH]1)CN(Cc1ccc3c(c1)OCO3)CC2)Nc1cc(F)ccc1F`, the Potency entry is “inactive”.

Consider `Cc1cc(NC(=O)c2cccc(Cl)c2)ccc1-c1cc2ccccc2oc1=O`, for which the Potency result is “inactive”.

As to `Cc1ccc(-c2nn(CCC(=O)Nc3ccc(Cl)c(Cl)c3)c(=O)c3ccccc23)cc1`, the Potency result was “inactive”.

As to `O=[N+]([O-])c1ccc(CN2CC(N3CCC(c4ccccc4)CC3)CS2(=O)=O)cc1` (stereo not drawn), the Potency is 25.1 µM (active).

As to `Cc1cccc(OCCSc2nc3ccccc3n2CC(=O)N2CCCCC2)c1C`, the Potency is 35.5 µM (active).

Consider `CC(=O)Nc1cc(C(=O)NCc2ccc(F)cc2)ccc1Sc1ccc(F)cc1`, for which the Potency was 31.6 µM (active).

As for `Cc1ccc(NC(=O)CSc2nc3c([nH]c4ccccc43)c(=O)n2-c2ccccc2)c(C)c1`, the Potency result is “inactive”.

With `O=C(COC(=O)c1ccc(Cl)nc1)NCc1cccs1`, the Potency result was “inactive”.

With `COc1ccc(NC(=O)N2CCCn3nc(C)cc32)cc1OC`, the Potency result was “inactive”.

For the compound `CCc1ccc2ncc3c(-c4ccc(C)cc4)nn(CC(=O)NCc4ccccc4)c3c2c1`, the Potency result was “inactive”.

Regarding `CCc1cnc2c(c1SCC(=O)N1CCC(C)CC1)c(=O)n(C)c(=O)n2C`, the Potency result is “inactive”.

As to `Brc1cccc(-c2nnn3c2nc(NC2CCCCC2)c2ccccc23)c1`, the Potency result was “inactive”.

Regarding `COc1cc([N+](=O)[O-])ccc1NC(=S)N1CCN(c2ccccn2)CC1`, the Potency entry was “inactive”.

`Cc1ccc(Nc2c(-c3ccc(C)cc3)nc3cnccn23)cc1`: the Potency was 22.4 µM (active).

Turning to `CCCC(=O)Nc1ccc(NC(=O)c2sc3ccccc3c2Cl)cc1`, the Potency result was “inactive”.

Take `O=C(OCC(=O)N1CCOCC1)c1ccc2ccccc2c1`: the Potency result is “inactive”.

On to `COc1ccccc1N1CCN(/N=C\C(Br)=C\c2ccccc2)CC1`, for which the Potency was 11.2 µM (active).

In the case of `CCOc1ccc(Nc2ncnc3scc(-c4ccc(OC)cc4)c23)cc1`, the Potency result is “inactive”.

As to `COc1ccc(C2=NC3(CCCCC3)N(CC(=O)Nc3ccc(C(C)C)cc3)C2=O)cc1`, the Potency result was “inactive”.

For `O=C(NCc1cccnc1)C(=O)NCC(c1cccnc1)N1CCN(c2ccccc2)CC1` (stereo not drawn), the Potency entry is “inactive”.

`O=C1C=C(c2cccc(Cl)c2)C[C@@H](c2ccc(F)cc2)C1`: the Potency was 22.4 µM (active).

For `CCOC(=O)Cc1csc(SCC(=O)Nc2ccc(C)cc2F)n1`, the Potency result was “inactive”.

With `O=C(Oc1ccc(C(=S)N2CCOCC2)cc1)c1ccc(F)cc1`, the Potency is 7.08 µM (active).
